# Bioassay records: PubChem BioAssay, National Center for Advancing Translational Sciences (NCATS)
# ELG1 repair inh: blocks ELG1-dependent DNA repair in HEK293T cells; HEK293T ELG1-luciferase reporter, luminescence, 16 h; DNA damage induced by 5-fluorouridine; Potency, µM (highest dose often 46.1 µM), without a hit: at the highest dose activity change, negative = inhibition, hits mostly inhibitors; hit rate 2.3% among 330,000; AID 504467; also: potency is read from the fitted curve at half-maximal effect; nearly all actives have a fitted effect of over 55% in size
#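 Step one: seed 2,000 cells per well. Step two: pin-transfer compound or DMSO alongside 5-fluorouridine. Step three: incubate 16 hr, 37 °C, 5% CO2. Step four: add ONE-Glo, wait 30 min, read luminescence.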
# DT40 TDP1 CPT: growth inhibition of DT40 Tdp1-/-;hTDP1 cells with camptothecin (screen for TDP1 inhibitors); hit rate 12% among 420,000; Potency, µM (highest dose often 46.2 µM), without a hit: at the highest dose activity change, negative = growth inhibition, actives largely listed as inhibitors; chicken DT40 Tdp1-/-;hTDP1 cells + 20 nM CPT, ATP luminescence, 48 h; also: potency is read from the fitted curve at half-maximal effect; nearly all actives have a fitted effect of over 55% in size
#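 Chicken DT40 Tdp1-/- cells stably complemented with human TDP1 were seeded at 400 cells/well in medium containing 20 nM camptothecin, exposed to pin-transferred compounds, and grown at 37 °C for at least 48 hr. Viability was read as ATP luminescence.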
# IL1B secr inh: blocks inflammasome-driven IL-1 beta release | THP-1 LPS/ATP IL-1B secretion, AlphaLISA, 16 h; stronger effect = lower value | activity change, % at 57.5 µM | hit rate 4.7% among 360,000 | AID 743279; in the data active = activity change below about -50%; inconclusive = mostly about -30% to -49%
#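 THP-1 cells pretreated 1 hr with compounds (up to 57.5 uM final), then stimulated with LPS (250 ng/mL final) plus ATP (1.25 mM final); secreted IL-1B measured by AlphaLISA after 16 hr, decreased signal indicating inhibition.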
# Giardia killer: Giardia lamblia killing; Giardia lamblia trophozoite viability; hit rate 0.15% among 340,000; activity change, % at 7.66 µM, hits read low; in the data active = activity change below about -80%; inconclusive = between about -30% and that limit;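 also: parasites exposed to compound for two days anaerobically before the ATP read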
#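 Giardia trophozoites, 100 cells per well, were exposed to compounds for 48 hrs at 37 deg C under anaerobic conditions; viability was then read as ATP content by bioluminescence after 15-30 min at room temperature.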
# TDP1 block: blocks human tyrosyl-DNA phosphodiesterase 1; recombinant TDP1, AlphaScreen DNA substrate cleavage; hit rate 0.28% among 350,000; AID 485290; Potency, µM (series often up to 130 µM), for the others: top-dose activity change, negative = inhibition, hits mostly inhibitors; Q9NUW8; also: potency is read from the fitted curve at half-maximal effect; nearly all actives have a fitted effect of over 40% in size
#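 E. coli-derived human Tdp1, 1 nM final. Cpd preinc 15 min RT; substrate 15 nM final, 5 min RT; AS bead mix 10 ug/ml final, 10 min RT. Signal loss = tyrosine-FITC cleavage. No-enzyme wells = max signal.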
# DT40 TDP1 no CPT: qHTS for Inhibitors of human tyrosyl-DNA phosphodiesterase 1 (TDP1): qHTS in cells in absence of CPT | DT40 Tdp1-/- hTDP1 cells, no CPT, ATP luminescence, 48 h | Potency, µM (highest dose often 46.2 µM), inactives show at the top dose activity change, negative = growth inhibition, hits mostly inhibitors | hit rate 15% among 420,000; also: potency is read from the fitted curve at half-maximal effect; nearly all actives have a fitted effect of over 55% in size
#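 Cells were dispensed at 400 per well, compounds added by pin tool, plates incubated ≥48 hr at 37 °C, then CellTiter-Glo added for 30 min at room temperature before luminescence reading. Line: DT40 Tdp1-/- complemented with hTDP1; camptothecin omitted.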
# Active calls of the source: *; ? = inconclusive; . = no result given; ! = not confirmed by another sample; [ ] = remark or other dose. Only some compounds are listed: those with a hit (about 19% of all), similar ones and a draw of the others. Unless noted, calls follow the shape of the dose curve; as a rule, active = well fitted curve in the direction sought with a large enough effect; inconclusive = small, poorly fitted or top-dose-only effect, or another doubt; inactive = no such curve, though single readings can be large; an effect the other way counts as inactive or inconclusive. % is scaled to controls: 0 for no effect and ±100 for the full control effect.
SMILES,ELG1 repair inh,DT40 TDP1 CPT,IL1B secr inh,Giardia killer,TDP1 block,DT40 TDP1 no CPT
O=C(NCCc1ccc(Cl)cc1)c1cccn1-c1nnc(N2CCCCC2)s1,.,?,.,.,3%,23µM*
CCOc1ccc(NC(=O)CC2C(=O)N(c3cccc(C)c3)C(=O)N2Cc2ccco2)cc1 (stereo not given),.,?,.,.,8%,?
C[C@H]1CN([C@@H](C)CO)C(=O)CCCn2nncc2CO[C@H]1CN(C)C(=O)Nc1ccc2c(c1)OCO2,.,6%,0,.,.,14%
Cc1ccc(OCc2nnc(SCC(=O)Nc3ccccc3C(C)C)o2)cc1,.,-27%,.,.,-1%,-30%
CCN(c1ccccc1)S(=O)(=O)c1ccc(C(=O)N2CCN(c3ccccc3F)CC2)cc1,.,?,-5,.,.,21µM*
COc1cccc(C(=O)C(C#N)=C(SC)SC)c1,8%,2.6µM*,-5,10,5%,2.3µM*
CCn1c(=O)n(CC)c2cc(N3CCCC3)c(NC(=O)Nc3cc(C)cc(C)c3)cc21,.,21µM*,.,.,5%,18µM*
CCOC(=O)c1cnc(-c2ccccc2)nc1Oc1cccc(Cl)c1,-6%,?,10,-7,2%,-8%
NC(=S)N/N=C/c1ccc(-c2cccc([N+](=O)[O-])c2)o1,-25%,5.2µM*,-5,1,8%,3.7µM*
Cc1ccc(NC(=O)c2sc(-n3nc(C)c(CCC(C)C)c3C)nc2C)cc1C,.,?,.,.,-4%,?
O=C(NCCN1C(=O)S/C(=C\c2ccc(F)cc2)C1=O)C1CCN(S(=O)(=O)c2cccs2)CC1,3%,12µM*,19,-10,-4%,10µM*
CSc1ccc(CN(C)C(=O)c2cccc(S(=O)(=O)N3CCN(Cc4ccccc4)CC3)c2)cc1,?,16µM*,-72*,4,.,13µM*
CC1CCCCN1C(=O)CSc1nnc(-c2ccccc2F)o1 (stereo not given),?,-18%,-14,-21,.,-11%
CN(CCc1ccccc1)C(=O)c1ccc(NC(=O)Cc2ccc(NC(=O)C3CCN(C(=O)CCc4ccccc4)CC3)cc2)cc1,.,15µM*,23,-27,.,7.3µM*
Nc1[nH]n2c(=O)c3c(nc2c1N=Nc1ccccc1)CCCC3,?,?,-26,-2,6%,18µM*
COc1cc2c(cc1OC)CN(C1CCCN(Cc3cccc(C(C)=O)c3)C1)CC2 (stereo not given),.,-27%,13,2,.,-3%
CCOC(=O)C(NCCc1ccccc1)(NC(=O)CC)C(F)(F)F (stereo not given),8%,-21%,-7,15,0%,-27%
COc1ccc(N2CCN(C(=O)CS(=O)Cc3nc(-c4ccc(OC)c(OC)c4)oc3C)CC2)cc1 (stereo not given),-18%,?,-20,20,6%,?
CC(C)(C)c1ccc(C(=O)Nc2ccccc2C(=O)OCc2cc(=O)n3ccsc3n2)cc1,.,-6%,.,.,4%,2%
CCO[C@@H]1OC(C(=O)N2CCOCC2)=C[C@H](c2ccc(Br)cc2)[C@H]1CCCO,14%,?,20,-23,6%,?
c1ccc(CNc2ncnc3c2cnn3Cc2ccccc2)cc1,-28%,13µM*,-17,-14,-1%,13µM*
c1cncc(-c2ccc3ncnc(N4CCNCC4)c3c2)c1,.,?,.,.,-3%[56.1 µM],?
O=C(N/N=C/c1c[nH]c2ccc(Br)cc12)C1CC1,-3%,-13%,4,25,3%,?
O=S(=O)(c1cc(Br)c(Br)s1)N1CCN(c2ccccc2)CC1,.,-23%,.,.,3%,-26%
